USP10 inh = inhibitors of human USP10 deubiquitinase | purified USP10, Ub-rhodamine fluorescence, 60 min | inhibition, % at 20 µM | 47,000 compounds, 1.1% hits | AID 1645856, 2021
USP8 inh = inhibitors of human USP8 deubiquitinase; Ubiquitin carboxyl-terminal hydrolase 8 (Homo sapiens), P40818; purified USP8, Ub-rhodamine cleavage fluorescence, 30 min; inhibition, % at 20 µM; 47,000 compounds, 4.2% hits
USP17 inh = inhibitors of human USP17 deubiquitinase. AID 1645855, 2021. Ubiquitin carboxyl-terminal hydrolase 17-like protein 5 (Homo sapiens), A8MUK1. 47,000 compounds, 6.5% hits. purified USP17, Ub-rhodamine cleavage fluorescence, 3 h. inhibition, % at 50 µM
USP7 block = inhibitors of human USP7 deubiquitinase; Ubiquitin carboxyl-terminal hydrolase 7 (Homo sapiens), Q93009; purified USP7, Ub-rhodamine cleavage fluorescence; inhibition, % at 20 µM; 47,000 compounds, 0.3% hits
UCHL1 inh = inhibitors of human UCHL1 deubiquitinase | purified UCHL1, Ub-rhodamine cleavage fluorescence | AID 1645859, 2021 | Ubiquitin carboxyl-terminal hydrolase isozyme L1 (Homo sapiens), P09936 | 47,000 compounds, 0.2% hits | inhibition, % at 20 µM
USP30 inh = inhibitors of human USP30 deubiquitinase; Ubiquitin carboxyl-terminal hydrolase 30 (Homo sapiens), Q70CQ3; purified USP30, Ub-rhodamine cleavage fluorescence; inhibition, % at 25 µM; 47,000 compounds, 5.3% hits; AID 1645860, 2021
A number is an active result; i = inactive; nt = not tested or not shown. Sampled rows, rich in hits. Any-hit rate of the full collection: about 13%. Rule as the data show it: active = inhibition above about 30%; inactive = the rest.

SMILES	USP10 inh	USP8 inh	USP17 inh	USP7 block	UCHL1 inh	USP30 inh
CCn1c(=O)[nH]c2ccc(Br)cc2c1=O	i	i	i	i	i	i
CC(C)(C)n1ncc2c(=O)n(CC(=O)N3CCCc4ccccc43)cnc21	i	i	i	44.9	i	i
O=C(Cc1ccc(-n2c(=O)c3ccccc3n(Cc3cccc([N+](=O)[O-])c3)c2=O)cc1)NC1CCCC1	36	i	i	i	i	i
O=C(NCC[C@@]12CCCC[C@@H]1c1c([nH]c(=O)[nH]c1=O)O2)c1ccccn1	i	i	i	i	i	i
COc1cccc(NC(=O)Cc2sc(Nc3cc(C)cc(C)c3)nc2O)c1	i	i	62.2	i	i	i
COc1ccc(CNC(=O)C(C)n2nc(-c3ccco3)c(-c3cc(C)no3)cc2=O)cc1 (configuration not stated)	i	i	64	i	i	i
COc1cccc(C(=O)N2C[C@H]3C[C@H](COc4cccnc4)[C@@H](C2C)N3C)c1 (some centres not stated)	i	i	i	i	i	i
Cc1nc2ccccn2c1CC(=O)Nc1cccc(C2CCc3nncn3C2)c1 (configuration not stated)	i	35.9	i	i	i	i
Cn1c(CCN2CCOCC2)nc2cc(NC(=O)c3ccc(F)cc3)ccc21	i	i	i	i	i	i
O=C(NC1CCCc2ccccc21)c1ccc(-c2ccccc2)cc1 (configuration not stated)	i	i	i	i	i	i
Cc1ccc(CSc2nnc(CNC(=O)c3ccc(F)cc3)n2-c2ccccc2)cc1	i	i	i	i	i	i
O=C(c1cc2c(=O)n3ccccc3nc2n1Cc1ccccc1)N1CCCCCC1	i	i	i	i	i	i
CC(C)(C)C(=O)Nc1sc2c(c1-c1nc3ccccc3[nH]1)CCCC2	i	i	i	i	i	i
Cc1cc(O)cc(Oc2cc(C)cc(O)c2)c1	i	i	i	i	i	30
COc1ccc(OCC(=O)NCc2ccc(-c3ncncc3-c3cc(C)no3)cc2)cc1	i	i	i	i	i	i
O=C(c1ncccn1)N1CCC[C@@]2(C[C@@H](Oc3ccccc3F)CO2)C1	i	i	i	i	i	i
O=C(NCc1cccc(Cl)c1)c1ccc(-c2nnc(-c3ccccc3)o2)cc1	i	93	50	i	i	i
COc1ccccc1CC(=O)N1CCCC(c2[nH]nc3nccnc23)C1 (configuration not stated)	i	i	i	i	i	i
O=C(Nc1ccccc1Sc1ncc(-c2ccc(Cl)cc2)cn1)c1ccco1	i	i	52	i	i	i
Cc1ccccc1CNC(=O)c1nnc(C(=O)Nc2ccc(F)cc2)s1	i	i	i	i	i	39
COc1ccc(-c2nnc(SCC(=O)N(C)c3ccccc3)n2C2CCCCC2)cc1	i	i	i	i	i	i
CC(C)NS(=O)(=O)c1cccc2c(NC(=O)C(Cc3ccccc3)NC(=O)c3ccccc3)cccc12 (configuration not stated)	i	i	i	i	i	79
CC(C)=CCc1cccc2c(C3=C(O)C(=O)C(c4c[nH]c5c(CC=C(C)C)cccc45)=C(O)C3=O)c[nH]c12	i	i	71.7	i	i	42.6
O=C(CSc1nc(-c2ccccc2)c2ccccc2n1)NCCc1ccccc1	i	i	31	i	i	i
COc1ccc(CCNC(=O)Cn2c(=O)c(C)nc3cc(C)c(C)cc32)cc1OC	i	i	i	i	i	i
Cc1cnc(C(=O)Nc2ccc(C3CCc4nncn4C3)cc2)cn1 (configuration not stated)	i	i	i	i	i	i
COCCCN1Cc2cc3cc(OC)ccc3nc2OCC1=O	i	i	i	i	i	i
